BAZ2B inh: BAZ2B (human) inhibition | 4.4% of 360,000 active | Q9UIF8 | Potency, µM (top dose mostly 114 µM), without a hit: at the highest dose activity change, negative = inhibition, most hits filed as inhibitors | AlphaScreen BAZ2B-H3K14Ac peptide displacement | AID 504333; also: potency is read from the fitted curve at half-maximal effect; % is scaled to controls: 0 for no effect and ±100 for the full control effect; nearly all actives have a fitted effect of over 60% in size
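Multi-concentration screen (max 110 uM) measuring displacement of acetylated histone H3 peptide from BAZ2B by AlphaScreen, using 50 nM protein, 50 nM peptide and 10 ug/mL streptavidin donor plus Ni-chelate acceptor beads.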
PI5P4Ka inh: PI5P4K alpha (human) kinase inhibition; P48426; PI5P4Kalpha enzyme, ADP-Glo luminescence, 60 min; active compounds read low; max response, %; 1.2% of 330,000 active; AID 652105; active = max response of -50% or lower; inconclusive = between -30% and -50%; inactive = -30% or higher; also: value at the top dose of about 77 µM; % is scaled to controls: 0 for no effect and ±100 for the full control effect
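ADP-Glo luminescence end-point after a 60 min room-temperature kinase reaction. PI5P4Kalpha and substrate in HEPES pH 7.4 buffer with EGTA, 0.1% CHAPS and 5% DMSO; ATP at 5 microM final.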
HP1b binding inh: HP1-beta chromodomain-methylated histone interaction inhibition; AlphaScreen HP1-beta / biotin-H3K9me3 peptide binding; Potency, µM (highest dose often 114 µM), inactives show top-dose activity change, negative = inhibition, hits mostly inhibitors; 0.56% of 390,000 active; also: potency is read from the fitted curve at half-maximal effect; nearly all actives have a fitted effect of over 70% in size
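HP1-beta protein (50 nM final) preincubated 30 min at room temperature with biotinylated H3(1-18)K9me3 peptide (50 nM) in PBS pH 7.4, 0.01% Tween-20, then compound added for 30 min. AlphaScreen streptavidin donor/nickel chelate acceptor beads (10 ug/mL final), 30 min dark, luminescence read.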
JMJD2A Tudor inh: blocks the human JMJD2A Tudor domain; O75164; AlphaScreen JMJD2A-Tudor / H3K4me3 peptide binding; Potency, µM (top dose mostly 114 µM), inactives show at the top dose activity change, negative = inhibition, actives largely listed as inhibitors; 4.4% of 390,000 active; also: potency is read from the fitted curve at half-maximal effect; % is scaled to controls: 0 for no effect and ±100 for the full control effect; nearly all actives have a fitted effect of over 50% in size
L3MBTL1 inh: inhibitors of human L3MBTL1. Q9Y468. AlphaScreen L3MBTL1–H3K9me1 peptide binding. Potency, µM (top dose mostly 57.1 µM), inactives show at the top dose activity, negative = inhibition, hits mostly inhibitors. 0.66% of 230,000 active. AID 485360; also: potency is read from the fitted curve at half-maximal effect; % is scaled to controls: 0 for no effect and ±100 for the full control effect; nearly all actives have a fitted effect of over 60% in size
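First, the protein-peptide complex forms for 30 min at room temperature (L3MBTL1 50 nM, biotinylated H3K9me1 peptide 75 nM). Next, compounds are pin-transferred and incubated 30 min. Finally, AlphaScreen beads are added and read after 30 min.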
G9a inh: inhibitors of human histone lysine methyltransferase G9a | Q96KQ7 | G9a H3K9 monomethylation, AlphaScreen, 2 h | Potency, µM (highest dose often 102 µM), inactives show top-dose activity, negative = inhibition, usual class: inhibitors | 8.8% of 350,000 active; also: potency is read from the fitted curve at half-maximal effect; % is scaled to controls: 0 for no effect and ±100 for the full control effect; nearly all actives have a fitted effect of over 75% in size
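Step 1: enzyme (final 20 nM) with compound, 15 min RT. Step 2: substrate peptide 500 nM and SAM 20 uM, 2 h RT. Step 3: anti-H3K9me1 antibody and AlphaScreen beads, 10 min, then plate read.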
* = called active by the depositor; ? = inconclusive; . = no result given; [ ] = dose if it differs, or a comment. This is a sample that favours compounds with a hit; in the whole collection about 11% have one here. Unless noted, calls follow the shape of the dose curve; as a rule, active = well fitted inhibition curve with a large enough effect; inconclusive = small, poorly fitted or top-dose-only effect; inactive = no such curve, though single readings can be large or run the other way.

SMILES	BAZ2B inh	PI5P4Ka inh	HP1b binding inh	JMJD2A Tudor inh	L3MBTL1 inh	G9a inh
O=C(NCc1cccc(CNC(=O)C(=O)NCc2ccco2)c1)C(=O)NCc1ccco1	?	-53*	-6%	?	-16%	?
CCCN1CCOC(CC(=O)Nc2ccc([N+](=O)[O-])cc2)C1=O (stereo not drawn)	2%	1	-3%	-6%[11.4 µM]	.	20µM*
CCOC(=O)c1[nH]c2c(c1Cc1ccccc1OC)C(=O)CC(c1ccc(OC)cc1)C2 (stereo not drawn)	-32%	.	8%	-18%	.	-28%[59 µM]
Cc1ccc(-c2noc(-c3nnn(-c4ccc(Br)cc4F)c3C)n2)cc1	4%	.	41%	11%	.	1%[59 µM]
CCOc1ccc(NC(=O)NNC(=O)c2ccc(CC)s2)cc1	-32%	5	28%	-34%	-14%	.
CCOc1ccc(NC(=O)Cn2c(=O)n(-c3ccccc3)c(=O)c3ccc(C(=O)NCc4ccc5c(c4)OCO5)cc32)cc1	.	.	19%	-13%	.	9%[59 µM]
O=C(Cn1sc2ccccc2c1=O)Nc1ccc(F)cc1	.	-91*	.	.	.	.
Clc1ccccc1C1=Nn2c(nnc2-c2ccncc2)SC1	-2%	-5	45%	2%	-1%	?
CCOc1ccc(/C(O)=C2/C(=O)C(=O)N(CCN(CC)CC)C2c2ccco2)cc1 (stereo not drawn)	-5%	1	26%	-27%	13%	-10%[59 µM]
CCN1CCN(c2ccc(S(=O)(=O)N3CCCCC3)cc2NC(=O)c2ccc([N+](=O)[O-])o2)CC1	-32%	10	?	?	-3%	35µM*
C#CCOCCOCCOCCNc1nc(N2CCN(C(=O)Cn3cc(CCO)nn3)CC2)nc(N2CCN(C(=O)[C@H](CCCCN)n3cc(CC(C)O)nn3)CC2)n1 (stereo partly drawn)	.	5	6%	89µM*	.	.
COc1ccccc1NS(=O)(=O)c1cc(NC(=O)c2cccs2)ccc1N1CCCCC1	-21%	1	-6%	-19%	-9%	-12%[59 µM]
O=[N+]([O-])c1ccc(N/N=C2/CCCCC2c2ccccn2)cc1 (stereo not drawn)	?	1	-11%[57 µM]	16µM*	?	32µM*
COc1ccc(CCNC(=O)c2ccc3c(c2)NC(=O)C(C(C)C)N3)cc1OC (stereo not drawn)	2%	2	8%	-6%	.	3%
O=C(O)/C=C/C(=O)Nc1ccc(Oc2ccc(NC(=O)/C=C/C(=O)O)cc2)cc1	50µM*	.	.	.	25µM*	?
Oc1ccc(/C=N/Nc2ccnc3cc(Cl)ccc23)cc1O	40µM*	?	-19%	-12%[11.4 µM]	.	?
COc1nnc(-c2ccc(N3CCOCC3)c(NC(=O)C3CCCCC3)c2)c2ccccc12	-5%	0	12%	-7%	6%	.
c1ccc(CSc2nnc(-c3c[nH]c4ccccc34)o2)cc1	-14%	-6	34%	-15%	14%	1%
Cc1ccc(NC(=S)N2CCc3[nH]c4ccccc4c3C2)cc1	25µM*	-7	-30%	?	.	.
CC(C)(C)OC(=O)N[C@@H](C(=O)OC(C)(C)C)c1ccc2ccccc2c1	-1%	3	27%	-14%	23%	-8%[0.501 µM]
COc1cccc(C2C(C(=O)c3cc4ccccc4o3)=C(O)C(=O)N2c2cc(C)on2)c1 (stereo not drawn)	-2%	-3	2%[57 µM]	-24%	.	45µM*
Cc1cc(N2C(=O)C(O)=C(C(=O)c3cc4ccccc4o3)C2c2ccc(Cl)cc2)no1 (stereo not drawn)	?	-72*	-3%	?	.	-7%[0.0925 µM]
CCC(=O)Nc1ccc(Cl)c(NC(=S)NC(=O)c2ccco2)c1	2%	1	0%	-31%	6%	?
COc1ccc(OC)c(N2Cc3cc(C)c(C)cc3C2)c1	?	.	-20%	?	-6%	13µM*
C[C@H](NC(=O)c1nc[nH]c1C(=O)N[C@@H](Cc1ccccc1)C(=O)OCc1ccccc1)C(=O)OCc1ccccc1	-1%	14	45%	-26%	-1%	.
SMILES	BAZ2B inh	PI5P4Ka inh	HP1b binding inh	JMJD2A Tudor inh	L3MBTL1 inh	G9a inh
COc1cccc(-n2c(COc3ccc(C)cc3)nnc2SCC(N)=O)c1	?	.	10%	-15%	2%	?
c1ccc(CN=C2NN=C(c3ccccc3)CS2)cc1	?	-9	-21%	?	-18%	40µM*
COc1ccc(Cl)cc1NC(=O)CSc1ccc(-c2sc(C)nc2C)nn1	-9%	.	22%[57 µM]	-8%	.	5%[59 µM]
COc1ccc(C(=O)N2CCC3(CCCN(Cc4cc(C(F)(F)F)cc(C(F)(F)F)c4)C3)CC2)cc1	.	.	.	.	.	-43%[12.7 µM]
CCN1C(=O)/C(=C\c2cccs2)C(C(=O)OC)=C1C	50µM*	-1	?	56µM*	.	45µM*
CCC1=C(c2ccc(C)cc2)S(=O)(=O)N=C1N1CCC(C(=O)NCc2ccc(N(C)C)cc2)CC1	?	.	-21%	?	.	13µM*
COc1cc(SC)ccc1C(=O)NC1CCCCC1	3%	.	36%	8%	-7%	1.1µM*
COc1cccc(-c2cc(C(=O)NCCc3ccc(C)cc3)[nH]n2)c1	-7%	.	30%	-8%	.	-32%[59 µM]
COc1ccc(NC(=O)CN(C)S(=O)(=O)c2ccc3c(c2)CCCN3C(C)=O)cc1Cl	-1%	.	12%[57 µM]	-1%	.	17%[59 µM]
CC(C)(C)C1CCC(=NNC(=O)C(=O)NCc2ccco2)CC1 (stereo not drawn)	?	5	25%	-15%	-7%	20µM*
CS(=O)(=O)NCCNc1ccc(C(F)(F)F)cc1[N+](=O)[O-]	-17%	-1	33%	0%	-2%	-7%
Cc1cccc(CSc2nc3c(sc4ccccc43)c(=O)n2CCC(=O)NC(C)C)c1	18%	.	65%	-7%	.	-7%[59 µM]
CN(C)S(=O)(=O)c1cccc(-c2nnc(SCC(=O)NCCCCCC(=O)O)n2-c2ccc(F)cc2)c1	-7%	9	47%	?	-30%	16µM*
CC(=O)c1cccc(NS(=O)(=O)c2ccc(N/C=C/C(=O)c3ccc(F)cc3)cc2)c1	?	-7	16%	-20%	-18%	8.9µM*
COc1ccc(OC)c(NC(=O)c2c(NCc3sccc3C)sc3c2CCCCC3)c1	?	.	0%	?	.	?
COC(=O)CNC(=O)C1Nc2ccc(OC(F)(F)F)cc2C2C=CCC12 (stereo not drawn)	.	3	38%	-17%	.	.
Cc1cc(C)n(CC(=O)NNC(=O)C2CC(=O)N(Cc3ccccc3Cl)C2)n1 (stereo not drawn)	-1%	-2	36%	-4%	.	45µM*
CCCSCC(=O)Nc1ncc2c(n1)-c1ccccc1CC2	56µM*	-28	23%	?	?	8.9µM*
COc1ccc(-c2nn(-c3ccccc3)cc2C2CC(c3cccs3)=NN2C(=O)CCC(=O)O)cc1 (stereo not drawn)	-14%	0	23%	-7%	.	.
CNC(=O)c1cc2c(cn1)[nH]c1ccccc12	.	3	53%	-17%	.	29%[12.7 µM]

Screening results from PubChem BioAssay.
